According to PubChem BioAssay (NCI):
About 83,000 compounds went through this panel and 20% of them were active in at least one assay; those are over-represented in the sample as a whole.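 Assay: single dose, 48 h. Readout: percent growth (0 = no net growth; negative = cell death). Active: <10.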

Key:
Assay in all cases: NCI-60 one-dose screen, 48 h (100 = growth as untreated, 0 = no growth, -100 = all killed)
Conditions in all cases: 10 µM unless noted
NCI-H23 lung = system: NCI-H23 lung
NCI-H226 lung = system: NCI-H226 lung
NCI-H322M lung = system: NCI-H322M lung
HOP-62 NSCLC = system: HOP-62 NSCLC
NCI-H460 lung = system: NCI-H460 lung
HOP-92 NSCLC = system: HOP-92 NSCLC
NCI-H522 lung = system: NCI-H522 lung
A549/ATCC NSCLC = system: A549/ATCC NSCLC
786-0 renal = system: 786-0 renal
COLO 205 colon = system: COLO 205 colon
DU-145 prostate = system: DU-145 prostate
K-562 leukemia = system: K-562 leukemia
MALME-3M melanoma = system: MALME-3M melanoma
MDA-MB-231 breast = system: MDA-MB-231 breast
RXF 393 renal = system: RXF 393 renal
SF-268 CNS = system: SF-268 CNS
SF-295 CNS = system: SF-295 CNS
SF-539 CNS = system: SF-539 CNS
UACC-257 melanoma = system: UACC-257 melanoma
M14 melanoma = system: M14 melanoma

Measured: growth

O=C(O)c1c(Cl)n(Cc2ccc(O)cc2)c2ccc(O)cc12
inactive: NCI-H23 lung 113% | NCI-H226 lung 97.2% | NCI-H322M lung 96.3% | HOP-62 NSCLC 93.7% | NCI-H460 lung 106% | HOP-92 NSCLC 65% | NCI-H522 lung 83.4% | A549/ATCC NSCLC 103% | 786-0 renal 108% | COLO 205 colon 110% | DU-145 prostate 111% | K-562 leukemia 112% | MALME-3M melanoma 106% | MDA-MB-231 breast 102% | RXF 393 renal 46.6% | SF-268 CNS 101% | SF-295 CNS 101% | SF-539 CNS 98.8% | UACC-257 melanoma 101% | M14 melanoma 98%

CC1=C(CN)C2=C(C)C3(CC3)[C@@](C)(O)C(=O)C2=C1
inactive: NCI-H23 lung 68.2% | NCI-H226 lung 91.8% | NCI-H322M lung 91.6% | HOP-62 NSCLC 88.2% | NCI-H460 lung 66.1% | HOP-92 NSCLC 115% | NCI-H522 lung 87.9% | A549/ATCC NSCLC 93.5% | 786-0 renal 99% | COLO 205 colon 85.1% | DU-145 prostate 48.5% | K-562 leukemia 111% | MALME-3M melanoma 96.2% | MDA-MB-231 breast 95.2% | RXF 393 renal 91.6% | SF-268 CNS 72.1% | SF-295 CNS 78.9% | SF-539 CNS 94.8% | UACC-257 melanoma 87.2% | M14 melanoma 96.1%

C[C@]12C[C@@H](CO)[C@H](O)C[C@@H]1CC[C@@H]1[C@@H]2CC[C@]2(C)[C@@H](O)CC[C@@H]12
inactive: NCI-H23 lung 102% | NCI-H226 lung 102% | NCI-H322M lung 91.1% | HOP-62 NSCLC 107% | NCI-H460 lung 106% | HOP-92 NSCLC 87.3% | NCI-H522 lung 77.7% | A549/ATCC NSCLC 99.7% | 786-0 renal 102% | COLO 205 colon 108% | DU-145 prostate 106% | K-562 leukemia 74.7% | MALME-3M melanoma 90.6% | MDA-MB-231 breast 111% | RXF 393 renal 113% | SF-268 CNS 103% | SF-295 CNS 113% | SF-539 CNS 95.8% | UACC-257 melanoma 90.4% | M14 melanoma 103%
